# Screening results deposited in PubChem BioAssay by several laboratories.
# An excerpt weighted towards active compounds, which were near 9.6% of everything screened.
# Ins promoter up – MIN6 insulin promoter up-regulation | MIN6 insulin promoter-GFP reporter, high-content imaging; active compounds read high | z-score at 5 µM | hit rate 0.3% among 190,000 | AID 1625;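 active means z-score above 3 at 5 µM with at least 500 cells counted in the well; inconclusive means wells under 500 cells, flagged as cytotoxic or low count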
# L major viab – reduces viability of Leishmania major promastigotes; hit rate 9% among 200,000; inhibition, % at 10 µM; resazurin fluorescence viability; in the data active means inhibition above about 50%;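 further: promastigotes grown with compound for 44 hours at 28 °C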
# Autophagy HCS – autophagy modulation, high-content screen; AID 463193; hit rate 0.98% among 190,000; MEF GFP-LC3 puncta imaging; test concentration mostly 10 µM; calls only at 10 µM (by protocol);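 active means percentage of spot-positive cells more than 3 SD above its plate mean, without a fluorescence outlier flag or 80% toxicity; inconclusive means no clear call, values can overlap the other calls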;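 further: spot-positive cell cutoff set from DMSO-treated cells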
# bCat KO growth – beta-catenin-lacking colon tumor cell growth suppression | hit rate 1.5% among 140,000 | HCT116 beta-catenin knockout viability, CellTiter-Glo, 60 h; active compounds read low | AID 818 | viability, % at 10 µM;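 active means viability at or under a set limit, the compound median less 4 SD, cut at about 6% in these data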;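 further: 0% = Hyamine 1622 control at 20 µM and 100% = untreated cell control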
# Insulin prom inh – TRM-6 insulin promoter activity inhibition. TRM-6 cells (human fetal islet line), insulin promoter-eGFP reporter, imaging; reporter expression induced with tamoxifen. inhibition, % at 2 µM. hit rate 0.9% among 130,000. AID 1273;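 active means inhibition above the mean plus 3 SD, with well images judged a real hit on visual review, cut at about 60% in these data, passing the limit was not always enough; inconclusive means inhibition over the cutoff but images rejected on review; inactive means inhibition not above the cutoff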
# PTEN del growth – suppresses growth of cells with PTEN deletion. HCT116 PTEN-null viability, CellTiter-Glo, 60 h; active compounds read low. hit rate 1.2% among 140,000. viability, % at 10 µM;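 active means viability at or below a set limit, 4 SD under the median of all tested compounds, cut at about 3.7% in these data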;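 further: PTEN knockout HCT116 line with beta catenin targeted HCT116 as companion control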
# An asterisk follows results filed as active; i = inactive; ? = inconclusive; / = no result shown; + = active, no number.
SMILES,Ins promoter up,L major viab,Autophagy HCS,bCat KO growth,Insulin prom inh,PTEN del growth
COC(=O)N/N=C/c1cc(N=Nc2ccccc2)ccc1O,-0.01,/,/,/,/,/
O=C(COC(=O)C1(c2ccc(Cl)cc2)CCCC1)N1CCc2ccccc21,-1.19,2.2,i,86.0,/,76.6
CCOC(=O)c1ccc(NC(=S)N(Cc2cccnc2)Cc2ccco2)cc1,-0.33,100.2*,i,/,33.3,/
COc1ccc(OC)c(S(=O)(=O)N2CCC(C(=O)Nc3cccc(C(F)(F)F)c3)CC2)c1,-0.74,90.8*,i,70.4,20.0,78.8
Cc1cnc(C(=O)Nc2nnc(SCc3c(Cl)cccc3Cl)s2)cn1,-0.66,55.6*,i,19.7,33.3,25.5
O=C(COC(=O)c1ccc([N+](=O)[O-])s1)NCc1ccccc1,0.07,11.8,i,87.7,/,92.7
COc1ccccc1Nc1nc(-c2cccc(N3C(=O)c4ccccc4C3=O)c2)cs1,-0.3,-9.4,i,90.8,-63.6,96.5
NC(=O)c1ccccc1OCC(=O)NC12CC3CC(CC(C3)C1)C2,0.2,4.3,i,100.1,-21.4,113.0
CCc1c(C)c(C#N)c2nc3ccccc3n2c1Cl,-1,100.5*,i,4.0*,-153.3,2.2*
COCCn1c(-c2ccc(OC)cc2)cnc1SCC(=O)Nc1cccc2ccccc12,-0.12,77.3*,i,84.8,-2.3,88.0
CSCCC(=O)Nc1nc(-c2ccccn2)cs1,-0.4,88.3*,i,/,-36.4,/
CCOc1ccccc1NC(=O)/C=C/C(N)=O,-0.95,100.5*,i,80.7,6.5,94.1
CCC(C)NS(=O)(=O)c1ccc(NC(=O)C(Sc2ccccc2)c2ccccc2)cc1 (centres undefined),-1.57,68.2*,i,35.7,38.2,23.1
COc1ccc(-c2ccc3c(N)c(C(=O)c4cccc(OC)c4)sc3n2)cc1,/,1.5,+,90.8,-66.7,/
Cc1cc2nc(CCN(C(=S)NCC3CCCO3)C3CCCC3)[nH]c2cc1C (centres undefined),-1.06,22.6,i,/,/,/
Nc1ccc(-n2c(N)c(C(=O)NCc3ccc4c(c3)OCO4)c3nc4ccccc4nc32)cc1,/,-0.4,i,/,-218.5,/
CCCn1c(SCC(=O)/C(C#N)=C(\C)N)n[nH]c1=O,-0.19,-2.8,i,95.7,/,99.3
COc1ccc(CN2CCC(CO)(CCOc3ccccc3)CC2)c(OC)c1C,-0.22,42.8,i,/,/,/
CCN(CC)c1ccc2c(C)c(CO)c(=O)oc2c1,-0.74,2.0,i,/,/,/
Cc1ccc(C)c2[nH]c(=O)c(CN(CC3CCCO3)S(=O)(=O)c3ccc4c(c3)OCCO4)cc12 (centres undefined),1.81,12.1,+,72.9,/,65.4
CSc1ccccc1NC(=O)CCn1c(=O)sc2ccccc21,-0.14,-1.6,i,98.5,-39.1,105.5
COc1ccc(NC(=O)c2cccnc2Nc2ccc(OC)cc2)cc1,0.59,76.0*,i,83.0,73.7*,74.6
CC(C)(C)c1ccc(NC(=O)COC(=O)c2ccc([N+](=O)[O-])s2)cc1,1.49,57.6*,i,80.5,23.7,87.3
CCOc1ccc(OCCCCn2ccnc2)cc1,3.52*,4.5,i,75.4,-15.4,98.0
C=CC(O)Cc1c(C)n[nH]c1C (centres undefined),-0.59,-4.0,i,98.7,76.9*,100.5
SMILES,Ins promoter up,L major viab,Autophagy HCS,bCat KO growth,Insulin prom inh,PTEN del growth
COc1ccccc1/C=C1\SC(=O)N(CCC(=O)NNC(=O)c2ccccc2Cl)C1=O,-0.32,-2.9,i,93.9,45.8,101.5
CC(=O)Nc1ccc(CN2CCCC(C(=O)c3ccc(C(F)(F)F)cc3)C2)cc1 (centres undefined),-0.86,82.2*,i,/,/,/
COc1ccc(S(=O)(=O)NCCC(=O)NCc2cccs2)cc1,0.5,-9.4,i,93.9,-100.0,93.4
O=C(Nc1ccc(N2CCN(C(=O)c3ccc(Cl)cc3)CC2)cc1)c1ccc([N+](=O)[O-])o1,0.16,100.0*,i,/,/,/
Cc1cc(NS(=O)(=O)c2ccc(NC(=O)c3ccco3)cc2)no1,1.01,-3.8,+,96.6,/,101.6
COc1ccc(C(c2sc3nc(C)nn3c2O)N2CCC(C(N)=O)CC2)cc1OC (centres undefined),-0.59,-5.7,i,90.3,80.0*,100.0
COc1ccc(C(=O)C2CCCN(Cc3cccc4c3OCO4)C2)cc1OC (centres undefined),0.47,77.7*,i,/,/,/
COc1cccc([C@@H]2Oc3ccc(OC)cc3C(=O)[C@H]2O)c1,-0.95,13.9,i,5.3*,28.6,9.1
CNc1ccc(Br)cc(C(=O)/C=C/c2cccc(Cl)c2Cl)c1=O,0.1,96.0*,i,/,/,/
Cc1ccc(NC(=O)CSc2ccc3nnc(CCNC(=O)c4ccccc4)n3n2)c(C)c1,-0.26,-5.4,i,98.6,/,92.9
CCOC(=O)CSC1=C(C#N)C(c2ccco2)C(C(=O)Nc2cccc(C(F)(F)F)c2)=C(C)N1 (centres undefined),-0.49,5.2,i,75.3,-350.0,62.2
O=C(O)CCC(=O)Nc1ccc(S(=O)(=O)N2CCCC2)cc1,1.26,-5.7,i,99.0,/,89.7
O=C(COC(=O)c1ccc2ncsc2c1)Nc1ncc(Cl)cc1Cl,0.24,-5.2,i,96.4,20.0,94.8
CCCc1cc(=O)oc2c(CN3CCN(C)CC3)c(O)c(Cl)cc12,-0.21,/,/,102.0,/,108.3
O=C(NCc1cccs1)C(Cc1ccccc1)NS(=O)(=O)c1cccs1 (centres undefined),/,13.5,i,93.2,-48.6,100.4
Cc1ccc2cc3c(NC(=O)C4CCCO4)nn(CC(C)C)c3nc2c1 (centres undefined),1.83,22.6,i,97.8,13.8,96.4
COc1ccc(C2NC(=S)NC3=C2CCc2cc(OC)ccc23)cc1 (centres undefined),-0.72,62.5*,i,59.3,/,60.5
COc1ccc(S(=O)(=O)N(Cc2ccccc2)c2ccccc2C(=O)Nc2ccccc2C(=O)NCc2ccco2)cc1,0.29,66.2*,i,85.1,-32.1,84.1
COc1ccc(C2CC(c3ccccc3)=NN2C(=O)COC(=O)c2cc(S(=O)(=O)N3CCOCC3)ccc2Cl)cc1 (centres undefined),-0.22,31.8,i,94.0,-16.7,94.8
CCOC(=O)c1csc(-c2ccc(OC)c(OC)c2)n1,-0.93,-5.2,i,/,0.0,/
CCOC(=O)N1CCN(C(=O)c2ccc(C)c(S(=O)(=O)Nc3cccc(C)c3C)c2)CC1,-1.04,98.2*,i,84.6,20.5,80.0
O=C(NCc1ccco1)/C(=C/C=C\c1ccccc1)NC(=O)c1ccc(Br)o1,-0.65,0.0,i,46.7,20.0,42.9
COc1cc(Cl)c(S(=O)(=O)NCCCN2CCOCC2)cc1Cl,0.03,93.1*,i,94.0,2.7,105.0
Nc1cccnc1Oc1ccc(F)cc1F,-0.57,/,/,/,/,/
COc1cccc2cc(C(=O)Nc3ccc(F)cc3)c(=Nc3ccc(C(=O)O)cc3)oc12,-0.59,-1.0,i,/,/,/
SMILES,Ins promoter up,L major viab,Autophagy HCS,bCat KO growth,Insulin prom inh,PTEN del growth
Cc1c(/C=N/NC(=O)CNc2ccccc2)c2ccccn2c1C(=O)c1ccc(Cl)cc1,-0.21,7.9,i,65.2,/,52.6
CCOC(=O)C1=C(C)N=c2s/c(=C/c3ccccc3)c(=O)n2C1c1ccc(OC)c(OC)c1 (centres undefined),-0.28,27.8,i,61.2,-16.1,52.3
CCOC(=O)c1nc(Nc2ccc(Nc3ccccc3)cc2)c2ccccc2n1,/,40.3,i,/,/,/
COc1ccc(CN2CCSCC2)cc1C,0.37,78.4*,i,103.0,33.3,106.0
CCc1cccc(Nc2c([N+](=O)[O-])cc(C(=O)N3CC(=O)Nc4ccccc43)cc2[N+](=O)[O-])c1,-0.76,78.5*,i,98.0,/,96.8
CCOc1cc(CNC(C)C)c(Cl)cc1OCC(=O)NCCc1ccccc1,/,98.7*,i,85.2,29.6,72.7
